Source: the supplement of paper PMC8728848
About 410 targets per protein were measured; listed, in parts, are those with the strongest signals and a random draw of the rest.

Tests used:
Test in all cases: glycan array binding signal (z-score within array); higher = stronger binding
Settings in all cases: glycan notation: IUPAC condensed, linker removed
[1] = target: Gal3S(b1-4)[Fuc(a1-3)]GlcNAc
Procedure, shortened: (§1)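 The binding signal is a Z-score computed within each array. Data were drawn from 3228 arrays in the Consortium for Functional Glycomics database, restricted to those with a known protein sequence. Scores were averaged over arrays of the same protein sequence at different concentrations or buffers, and over linkers, and negative values can be taken as non-binding.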

Gal3S6S(b1-4)GlcNAc6S = target: Gal3S6S(b1-4)GlcNAc6S
Procedure, shortened: as §1

Gal6S(b1-3)GlcNAc6S = target: Gal6S(b1-3)GlcNAc6S
Procedure, shortened: as §1

Gal6S(b1-4)GlcNAc6S = target: Gal6S(b1-4)GlcNAc6S
Procedure, shortened: as §1

[2] = target: GalNAc(a1-3)Fuc(a1-2)Gal(b1-4)GlcNAc(b1-3)[GalNAc(a1-3)Fuc(a1-2)Gal(b1-4)GlcNAc(b1-6)]GalNAc
Procedure, shortened: as §1

[3] = target: GalNAc(b1-3)Gal(a1-4)Gal(b1-4)GlcNAc
Procedure, shortened: as §1

GalNAc(b1-4)Gal(b1-4)Glc = target: GalNAc(b1-4)Gal(b1-4)Glc
Procedure, shortened: as §1

[4] = target: GalNAc(b1-4)GlcNAc(b1-3)GalNAc(b1-4)GlcNAc
Procedure, shortened: as §1

GalNAc(b1-4)GlcNAc6S = target: GalNAc(b1-4)GlcNAc6S
Procedure, shortened: as §1

GalNAc6S(b1-4)GlcNAc = target: GalNAc6S(b1-4)GlcNAc
Procedure, shortened: as §1

[5] = target: GlcA3S(b1-3)Gal(b1-4)GlcNAc(b1-3)Gal(b1-4)Glc
Procedure, shortened: as §1

[6] = target: GlcNAc(b1-2)[GlcNAc(b1-4)]Man(a1-3)[GlcNAc(b1-4)][GlcNAc(b1-2)Man(a1-6)]Man(b1-4)GlcNAc(b1-4)GlcNAc
Procedure, shortened: as §1

[7] = target: GlcNAc(b1-3)Gal(b1-4)GlcNAc(b1-3)Gal(b1-4)GlcNAc(b1-2)[GlcNAc(b1-3)Gal(b1-4)GlcNAc(b1-3)Gal(b1-4)GlcNAc(b1-6)]Man(a1-6)[GlcNAc(b1-3)Gal(b1-4)GlcNAc(b1-3)Gal(b1-4)GlcNAc(b1-2)Man(a1-3)]Man(b1-4)GlcNAc(b1-4)[Fuc(a1-6)]GlcNAc
Procedure, shortened: as §1

[8] = target: GlcNAc(b1-3)Gal(b1-4)GlcNAc(b1-3)Gal(b1-4)GlcNAc(b1-3)Gal(b1-4)GlcNAc(b1-2)[GlcNAc(b1-3)Gal(b1-4)GlcNAc(b1-3)Gal(b1-4)GlcNAc(b1-3)Gal(b1-4)GlcNAc(b1-6)]Man(a1-6)[GlcNAc(b1-3)Gal(b1-4)GlcNAc(b1-3)Gal(b1-4)GlcNAc(b1-3)Gal(b1-4)GlcNAc(b1-2)Man(a1-3)]Man(b1-4)GlcNAc(b1-4)[Fuc(a1-6)]GlcNAc
Procedure, shortened: as §1

[9] = target: GlcNAc(b1-3)Gal(b1-4)GlcNAc(b1-3)Gal(b1-4)GlcNAc(b1-3)Gal(b1-4)GlcNAc(b1-3)Gal(b1-4)GlcNAc(b1-2)Man(a1-3)[GlcNAc(b1-3)Gal(b1-4)GlcNAc(b1-3)Gal(b1-4)GlcNAc(b1-3)Gal(b1-4)GlcNAc(b1-3)Gal(b1-4)GlcNAc(b1-2)Man(a1-6)]Man(b1-4)GlcNAc(b1-4)[Fuc(a1-6)]GlcNAc
Procedure, shortened: as §1

[10] = target: GlcNAc(b1-4)GlcNAc(b1-4)GlcNAc
Procedure, shortened: as §1

Man(a1-6)Man = target: Man(a1-6)Man
Procedure, shortened: as §1

[11] = target: Neu5Ac(a2-3)Gal(b1-3)GalNAc
Procedure, shortened: as §1

[12] = target: Neu5Ac(a2-3)Gal(b1-3)GlcNAc(b1-3)Gal(b1-3)GlcNAc
Procedure, shortened: as §1

[13] = target: Neu5Ac(a2-3)Gal(b1-3)[Fuc(a1-4)]GlcNAc
Procedure, shortened: as §1

[14] = target: Neu5Ac(a2-3)Gal(b1-4)GlcNAc(b1-2)[Neu5Ac(a2-3)Gal(b1-4)GlcNAc(b1-6)]Man(a1-6)[Neu5Ac(a2-3)Gal(b1-4)GlcNAc(b1-2)Man(a1-3)][GlcNAc(b1-4)]Man(b1-4)GlcNAc(b1-4)GlcNAc
Procedure, shortened: as §1

[15] = target: Neu5Ac(a2-3)Gal(b1-4)[Fuc(a1-3)]GlcNAc(b1-3)Gal
Procedure, shortened: as §1

[16] = target: Neu5Ac(a2-3)Gal(b1-4)[Fuc(a1-3)]GlcNAc6S
Procedure, shortened: as §1

[17] = target: Neu5Ac(a2-3)Gal6S(b1-4)[Fuc(a1-3)]GlcNAc
Procedure, shortened: as §1

[18] = target: Neu5Ac(a2-6)Gal(b1-4)GlcNAc(b1-2)Man(a1-3)[GlcNAc(b1-2)Man(b1-4)GlcNAc(b1-2)Man(a1-6)]Man(b1-4)GlcNAc(b1-4)GlcNAc
Procedure, shortened: as §1

[19] = target: Neu5Ac(a2-6)Gal(b1-4)GlcNAc(b1-2)Man(a1-3)[Man(a1-6)]Man(b1-4)GlcNAc(b1-4)GlcNAc
Procedure, shortened: as §1

[20] = target: Neu5Ac(a2-6)Gal(b1-4)GlcNAc(b1-3)Gal(b1-4)[Fuc(a1-3)]GlcNAc(b1-3)Gal(b1-4)[Fuc(a1-3)]GlcNAc
Procedure, shortened: as §1

[21] = target: Neu5Ac(a2-6)Gal(b1-4)GlcNAc6S
Procedure, shortened: as §1

[22] = target: Neu5Ac(a2-8)Neu5Ac(a2-3)Gal(b1-4)GlcNAc
Procedure, shortened: as §1

KISKRILTGKK [NK11 (Sus scrofa)]
glycan array binding signal (z-score) [1]: 2.52 | glycan array binding signal (z-score) (Gal3S6S(b1-4)GlcNAc6S): 1.05 | glycan array binding signal (z-score) (Gal6S(b1-3)GlcNAc6S): 3.65 | glycan array binding signal (z-score) (Gal6S(b1-4)GlcNAc6S): 2.58 | glycan array binding signal (z-score) [2]: -0.542 | glycan array binding signal (z-score) [3]: 0.262 | glycan array binding signal (z-score) (GalNAc(b1-4)Gal(b1-4)Glc): -0.229 | glycan array binding signal (z-score) [4]: -0.419 | glycan array binding signal (z-score) (GalNAc(b1-4)GlcNAc6S): 2.55 | glycan array binding signal (z-score) (GalNAc6S(b1-4)GlcNAc): 0.009 | glycan array binding signal (z-score) [5]: -1.34 | glycan array binding signal (z-score) [6]: -0.207 | glycan array binding signal (z-score) [7]: 2.97 | glycan array binding signal (z-score) [8]: 2.73 | glycan array binding signal (z-score) [9]: 0.231 | glycan array binding signal (z-score) [10]: -0.597 | glycan array binding signal (z-score) (Man(a1-6)Man): -0.205 | glycan array binding signal (z-score) [11]: 0.104 | glycan array binding signal (z-score) [12]: -0.342 | glycan array binding signal (z-score) [13]: -0.073 | glycan array binding signal (z-score) [14]: 0.405 | glycan array binding signal (z-score) [15]: 0.515 | glycan array binding signal (z-score) [16]: 3.52 | glycan array binding signal (z-score) [17]: -0.648 | glycan array binding signal (z-score) [18]: 2.33 | glycan array binding signal (z-score) [19]: 1.52 | glycan array binding signal (z-score) [20]: -0.044 | glycan array binding signal (z-score) [21]: 0.729 | glycan array binding signal (z-score) [22]: -1.78
